Screen size: about 6,200 compounds; about 2,900 (47%) were called active. So high a share suggests a set chosen from earlier hits. Some of the results follow. Values without a mark were called inactive. No stated cut-off is given here; in the data, active means inhibition above about 50%; inactive means the rest.
Assay: Mycobacterium tuberculosis growth inhibition, primary screen (AID 1259343)
Details: inhibition: at 10 µM, stronger effect = higher value; outcome: 10 uM
`Cc1cc(Br)cc(Cl)c1NC(=O)C1(C)CC1(Cl)Cl` (configuration not stated) showed an inhibition of -15.4%.
`O=S(=O)(Nc1nc2ccccc2s1)c1cccs1` gave an inhibition of -38.3%.
`Cc1ccc(-c2nc(CN3CCc4ccccc4C3)co2)c(C)c1` gave an inhibition of 27.7%.
With `Cc1ccccc1CON=Cc1cccc([N+](=O)[O-])c1` the inhibition was 54.1% (active).
Molecule `CSc1ccccc1NS(=O)(=O)c1ccc2ccccc2c1` has an inhibition of 11.2%.
Molecule `Cc1ccc(OCC(O)Cn2c(C)cc(=O)n3ncnc23)cc1` (configuration not stated) has an inhibition of -1.37%.
In the case of `Cc1cccc(-n2cc(CNCc3ccc(C)o3)c(-c3cccc(F)c3)n2)c1`, the inhibition is reported as 46.5%.
In the case of `CCNC(=O)c1cc(Oc2ccc(C)cc2Br)ccn1`, the inhibition is reported as 89.2% (active).
With `O=C1C(=Cc2ccc(OC(F)F)cc2OC(F)F)Oc2cc(O)ccc21` the inhibition was 56.9% (active).
For `Clc1ccc(CNCc2cn[nH]c2-c2ccc(-c3ccccc3)cc2)s1`, the inhibition was 74.1% (active).
For `N#CC(=Cc1ccc([N+](=O)[O-])o1)C(=O)NCc1ccco1`, the inhibition was 49.5%.
For `COc1ccc(NC(=O)C(C)CS(=O)(=O)c2ccc(Br)cc2)cc1F` (configuration not stated), the inhibition was 61.1% (active).
With `CS(=O)(=O)c1nc(-c2ccc(F)cc2)cc(C(F)(F)F)n1` the inhibition was 101% (active).
In the case of `O=C1/C(=C/c2cccs2)C(c2cccs2)Oc2ccccc21` (configuration not stated), the inhibition is reported as 33%.
With `O=[N+]([O-])c1cnc(Nc2ccc(Cl)cc2)c([N+](=O)[O-])c1` the inhibition was 58.3% (active).
`O=C(CCl)N1CCN(Cc2ccc(Cl)s2)CC1` showed an inhibition of -19.9%.
For `CN(Cc1ccsc1)Cc1cc(-c2ccccc2)no1`, the inhibition was 53.4% (active).
With `C(=NNc1nc2ccccc2[nH]1)c1c(-c2ccccc2)[nH]c2ccccc12` the inhibition was 28.8%.
With `O=c1[nH]c(O)c(N=Nc2ccc(SC(F)F)cc2)c(=O)[nH]1` the inhibition was 84% (active).
For `COc1ccc2cc(CN(C)C(=O)CCl)ccc2c1`, the inhibition was “inactive”.
With `Cn1ccc(NC(=O)c2cc3c(s2)CCC(C(C)(C)C)C3)n1` (configuration not stated) the inhibition was 49.2%.
Work on `COc1ccc(OCCCCOc2ccccc2)cc1` yielded an inhibition of 27.8%.
For `O=C(O)CCN(CCc1ccccc1)c1nc(-c2ccc(Cl)cc2)nc2ccccc12`, the inhibition was 24.8%.
`CC(=O)O[C@H]1C[C@@H](OC(C)=O)C(C)(C)C2C[C@@H](OC(C)=O)[C@]3(C)C(CC[C@@]4(C)[C@H](c5ccoc5)C(=O)[C@H]5O[C@]543)[C@]21C` (some centres not stated) gave an inhibition of 36.2%.
With `CC(=O)NC(C)C(=O)Nc1cccc(Sc2ccccc2)c1` (configuration not stated) the inhibition was 62.7% (active).
With `O=c1oc2ccc(O)cc2s1` the inhibition was 83.8% (active).
With `Cc1ccc(C2(O)CCN(c3noc(-c4ccccc4)n3)CC2)nc1` the inhibition was 16.2%.

Source: PubChem BioAssay AID1259343 (VanderVen Lab, College of Veterinary Medicine, Cornell …, 2017)
